# Calls of active or inactive are those of the source. No rule for the calls is given here.
# Test: compounds quenching green fluorescent protein signal – biochemical, plate reader, dry powder, artefact control, dose response (AID 493243)
# Conditions: GFP fluorescence counter-screen; series mostly up to 35 µM
row,SMILES,AC50
1,Cn1nc(-c2ccccn2)nc2c(=O)n(C)c(=O)nc1-2,0.752 µM (active)
2,Nc1cn(-c2ccccc2)nc1-c1ccc(F)cc1,inactive
3,Cc1oc2c(c1C(=O)NCc1ccccn1)C(=O)c1ccccc1C2=O,1.04 µM (active)
4,Cc1oc2c(c1C(=O)NCc1cccnc1)C(=O)c1ccccc1C2=O,3.57 µM (active)
5,Cc1ccccc1-n1ncc2c([N+](=O)[O-])cc([N+](=O)[O-])cc21,9.4 µM (active)
